Source: PubChem
A selection: hits, their analogues and other compounds. The true share with any hit is near 7.6%.
RORgamma inh – blocks mouse ROR gamma transcriptional activity | Drosophila S2 Gal4-RORgamma UAS-luciferase reporter, 20 h | AID 2551 | P51450 | 310,000 tested, 5.4% active | Potency, µM (doses to about 53.6 µM), without a hit: at the top dose activity change, negative = inhibition, usual class: inhibitors; further: potency means the concentration at half of the fitted maximal effect; on the % scale 0 is the no-effect control and ±100 the full control effect; nearly all actives have a fitted effect of over 60% in size
Target sequence (P51450 whole entry, looked up, the tested form may be a part): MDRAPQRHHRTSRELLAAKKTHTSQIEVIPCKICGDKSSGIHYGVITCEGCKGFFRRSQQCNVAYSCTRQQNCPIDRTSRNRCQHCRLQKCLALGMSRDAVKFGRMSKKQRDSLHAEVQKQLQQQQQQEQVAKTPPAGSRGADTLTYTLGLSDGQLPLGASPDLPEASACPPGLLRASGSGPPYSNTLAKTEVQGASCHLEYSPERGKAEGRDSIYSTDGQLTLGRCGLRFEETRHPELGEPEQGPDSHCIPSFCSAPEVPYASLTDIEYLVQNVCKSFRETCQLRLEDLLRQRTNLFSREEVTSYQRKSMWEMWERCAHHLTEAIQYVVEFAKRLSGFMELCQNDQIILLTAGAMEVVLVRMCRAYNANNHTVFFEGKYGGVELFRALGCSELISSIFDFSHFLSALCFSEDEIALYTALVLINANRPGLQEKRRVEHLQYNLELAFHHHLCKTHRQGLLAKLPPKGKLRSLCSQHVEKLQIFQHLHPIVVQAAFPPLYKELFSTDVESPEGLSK
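Read-out: Photinus luciferase luminescence; inhibitors lower reporter signal. Insect Schneider cells with Gal4-ROR gamma fusion under metallothionein promoter, UAS reporter; 700 uM final copper sulfate induction, 20 hr, ambient temperature.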
BRCA1 expr up – BRCA1 expression activation. 380,000 tested, 1.1% active. MCF7-BRCA1-FFLuc reporter, luminescence, 48 h; response scale: scaled: vehicle 0%, 10 µM genistein 100%. Potency, µM (titrated, usually from 46.1 µM), for inactives: at the highest dose activation, most hits filed as activators; further: potency means the concentration at half of the fitted maximal effect; nearly all actives have a fitted effect of over 80% in size
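48 h compound treatment of MCF7-BRCA1-FFLuc cells (phenol-red free MEM, 37 °C), then 15 min with luciferase substrate and luminescence imaging.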
Giardia killer – kills Giardia lamblia; 340,000 tested, 0.15% active; Giardia lamblia trophozoite viability; activity change, % at 7.66 µM, hits read low; in the data active means activity change below about -80%; inconclusive means between about -30% and that limit;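 further: parasites exposed to compound for two days anaerobically before the ATP read; on the % scale 0 is the no-effect control and ±100 the full control effect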
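Compounds were tested on trophozoites seeded at 100 cells/well and held 48 hrs at 37 deg C anaerobically. An ATP-based luminescent kit measured the remaining live cells.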
ELG1 repair inh – ELG1-dependent DNA repair inhibition; HEK293T ELG1-luciferase reporter, luminescence, 16 h; DNA damage induced by 5-fluorouridine; Potency, µM (titrated, usually from 46.1 µM), inactives show at the top dose activity change, negative = inhibition, most hits filed as inhibitors; 330,000 tested, 2.3% active; AID 504467; further: potency means the concentration at half of the fitted maximal effect; on the % scale 0 is the no-effect control and ±100 the full control effect; nearly all actives have a fitted effect of over 55% in size
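DMSO vehicle served as the neutral condition. Each well held 2,000 cells given 5-fluorouridine plus compound; after 16 hr at 37 °C/5% CO2, ONE-Glo was added and luciferase measured 30 min later.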
Gal4-VP16 FLuc – inhibits Gal4-VP16 luciferase reporter, ROR gamma counter-screen; Drosophila S2 Gal4-VP16 UAS-luciferase, luminescence, 20 h; AID 2546; 310,000 tested, 3.5% active; Potency, µM (series often up to 53.6 µM), without a hit: top-dose activity, negative = inhibition, hits mostly inhibitors;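 further: Gal4-VP16 expression switched on by copper sulfate through the metallothionein promoter; potency means the concentration at half of the fitted maximal effect; on the % scale 0 is the no-effect control and ±100 the full control effect; nearly all actives have a fitted effect of over 50% in size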
p53 reactivation – restores transcriptional activity of mutant p53 | H1299 p53-A138V BP100-luciferase reporter, luminescence, 24 h | Potency, µM (top dose mostly 92.2 µM), for inactives: at the top dose activity change, positive = activation, most hits filed as activators | 320,000 tested, 0.063% active | AID 504706; further: potency means the concentration at half of the fitted maximal effect; % of control where 0% means no effect; nearly all actives have a fitted effect of over 45% in size
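p53-null H1299 cells stably carrying temperature-sensitive p53-A138V and a BP100-luciferase reporter were pinned with compounds (4-point, 1:5 series) and held 24 hrs at 37 deg C. Luminescence was read 10 min after detection reagent.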
The depositor's hits bear a star; ? = inconclusive; nt = no result given; [ ] = dose if it differs, or a comment. Unless noted, the call rests on the fitted dose curve; in most records, active means well fitted curve in the direction sought with a large enough effect; inconclusive means small, poorly fitted or top-dose-only effect, or another doubt; inactive means no such curve, though single readings can be large; an effect the other way counts as inactive or inconclusive.

SMILES	RORgamma inh	BRCA1 expr up	Giardia killer	ELG1 repair inh	Gal4-VP16 FLuc	p53 reactivation
Cc1ccc(NC(=O)COC(=O)c2cccnc2)c(C)c1	-0.2%	-23.4%	6.0	16.7%	6.5%	-0.7%
c1ccc(-c2nnc(-c3ccccn3)s2)nc1	1.78µM*	-78.5%	-25.6	?	5.3%	-9.4%
CCOC(=O)C1(Cc2ccccc2C(F)(F)F)CCN(C(C)COC)CC1 (configuration not stated)	8.1%	-21.2%	2.2	-4.2%	-9.6%	0.7%
Cc1ccc2nc(C)c(C(=O)NN=C3CCCCCC3)n2c1	12.6µM*	-50.2%	-6.0	?	-24.6%	1.0%
CCOc1ccccc1NC(=O)C1=C(C)Nc2ncnn2C1c1ccccn1 (configuration not stated)	nt	13.9%	nt	nt	nt	nt
CC(C)(C)c1ccc(C(=O)CCCN2CCC(OC(c3ccccc3)c3ccccc3)CC2)cc1	0.2%[10 µM]	nt	nt	nt	11.2µM*	nt
Cc1ccc2c(c1)nc(NCCO)n2C	-4.5%	46.7%	-6.9	?	-3.6%	-0.2%
O=C(COc1ccc(F)cc1)NCC1(N2CCCCC2)CCCCC1	nt	-18.9%	23.8	30.0%	nt	0.0%
N#C/C(=C\c1ccc(O)c(O)c1)C(=O)NCCCCc1ccccc1	?	nt	nt	nt	31.6µM*	nt
Cc1nc2c(C(=O)NCc3ccc4c(c3)OCO4)cnn2c(C)c1Cc1ccc(F)cc1Cl	29.8%	-62.8%	-8.3	20.6µM*	-4.8%	-2.7%
CCCn1c(C(C)Nc2nc(-c3cc(Cl)c(N)c(Cl)c3)cs2)nc2cc(Cl)c(N3CCCCC3)cc21 (configuration not stated)	14.1µM*	-4.6%	-12.5	5.5%	1.4%	nt
NC(c1csc(Nc2cc(NCc3ccco3)ncn2)n1)c1ccccc1Cl (configuration not stated)	nt	-23.2%	nt	nt	nt	nt
O=C(NC(=S)Nc1nc2c(ccc3ccccc32)s1)c1cccs1	2.51µM*	-16.2%	-26.5	7.4%	3.16µM*	-7.8%
O=c1c2ccccc2oc2ncccc12	-4.1%	12.6µM*	4.6	?	-7.4%	11.5%
O=C(NC(=S)N(CCO)Cc1ccccc1)c1cc(Br)ccc1Cl	0.794µM*	-1.7%	47.1	16.2%	1.78µM*	4.1%
CC(=O)c1cccc(NC(=O)N2CCc3ccccc3C2)c1	3.5%	8.91µM*	-16.6	?	18.2%	16.7%
N#Cc1ccccc1COc1ccc(/C=C/C(=O)O)cc1	0.178µM*	-82.0%	-2.3	6.6%	0.708µM*	-11.2%
Cc1ccc(-c2cc(C(=O)Nc3nccs3)c3ccccc3n2)c(C)c1	4.47µM*	-14.3%	-6.2	13µM*	6.31µM*	-17.5%
CC(=O)/C(=N\Nc1ccccc1)Sc1cccc2cccnc12	14.1µM*	-30.6%	?	-7.2%	?	-1.7%
C[C@H]1COC(=O)[C@H](Cc2ccc(F)cc2)C/C=C\C[C@@H](CC(=O)NCCO)C(=O)N1	nt	0.0%	20.9	-1.6%	nt	12.7%
COc1ccc(-c2cc(C(=O)N3CCN(c4ccccc4O)CC3)c3ccccc3n2)cc1	nt	15.1%	-8.2	19.9%	nt	10.0%
Nc1c(NC=O)c(=O)n(Cc2ccccc2)c(=O)n1Cc1ccccc1	nt	-2.0%	-0.4	nt	nt	nt
Cc1ccc(C(C)(C)NC(=O)C2CCC(=O)N(CCCN3CCOCC3)C2)cc1 (configuration not stated)	-9.3%	23.7%	13.8	12.9%	2.2%	-3.4%
Cc1ccccc1NC(=O)C(Cc1ccccc1)n1cccc1 (configuration not stated)	34.4%	-10.1%	-17.6	3.7%	19.7%	-2.7%
COc1ccc(C=NNC(=O)NN=Cc2ccc(OC)c(OC)c2)cc1OC	nt	103.2%	0.1	nt	nt	nt
SMILES	RORgamma inh	BRCA1 expr up	Giardia killer	ELG1 repair inh	Gal4-VP16 FLuc	p53 reactivation
CN(C)c1ccc(Nc2ncnc3sc4c(c23)CCCC4)cc1	nt	-3.8%	nt	nt	nt	nt
O=C(Sc1cccc2cccnc12)c1ccccc1Br	0.794µM*	nt	nt	?	2µM*	13.7%
CCOC(=O)c1csc(NC(=O)c2cccs2)n1	0.0%	7.94µM*	11.1	?	-3.5%	?
O=[N+]([O-])c1ccc(/C=N/NC(=S)Nc2ccccc2)o1	?	-19.7%	?	?	?	?
CCn1c(SCC(=O)Nc2ccc(-c3nc4ccc(C)cc4s3)cc2)nnc1-c1ccccc1	11.2µM*	nt	nt	?	17.8µM*	?
CCNC(=S)Nc1ccc(Oc2ccccc2)cc1	nt	52.3%	5.1	nt	nt	nt
COc1ccc2[nH]c(=O)c(C(=O)O)cc2c1	-16.3%	-11.8%	-16.5	?	-10.4%	-2.5%
COc1ccc(CCNC(=O)CSc2nnc3ccc(-c4ccccn4)nn23)cc1OC	nt	-4.1%	-5.8	?	nt	-2.3%
Oc1ccccc1-c1cc(-c2ccc3c(c2)OCCO3)n[nH]1	3.16µM*	?	-18.2	?	?	?
Cc1ccc(S(=O)(=O)N(C)CC(=O)OCC(=O)N2CCN(c3ccccc3)CC2)cc1	-17.9%	7.4%	1.8	17.1%	-1.2%	0.8%
O=C(N/N=C/c1ccc(N2CCOCC2)cc1)c1ccc(O)cc1	4.47µM*	6.3%	22.5	?	?	-0.2%
COc1cccc(CNc2ccc3nc(-c4ccc(N)cc4)c(OC)n3n2)c1	?	nt	nt	nt	-11.4%	nt
Cc1nc(NC(=O)CC(C)C)sc1-c1csc(Nc2ccc(Cl)cc2Cl)n1	20.8%	-19.2%	-17.7	14.6µM*	-5.2%	6.6%
CCS(=O)(=O)Nc1ccc(-c2ccc(NS(=O)(=O)CC)c(OC)c2)cc1OC	?	-14.0%	9.8	23.1µM*	9.2%	-14.7%
Clc1ccc(Cn2ncc3c(N4CCCCC4)ncnc32)cc1	?	-4.7%	-2.7	?	?	6.4%
COc1cccc(-c2nc3nc(C)cc(C)n3c2Nc2c(C)cccc2C)c1	nt	-8.2%	nt	nt	nt	nt
CCn1nccc1C(=O)Nc1cc(Cl)ccc1Cl	8.4%[0.365 µM]	7.7%	6.4	9.1%	nt	-15.1%
COc1cccc(-c2nn3c(-c4cccc(C)c4)nnc3s2)c1	7.5%	?	-10.9	?	25.1%	10.7%
Nc1ncnc(NCc2ccccc2)c1[N+](=O)[O-]	-27.3%	25.0%	-1.6	10.3µM*	-15.8%	-8.1%
COC(=O)[C@@]1(Cc2ccccc2)[C@H]2c3cc(C(=O)N(C)C)n(Cc4c(CO)[nH]cc(C)c4=O)c3C[C@H]2CN1C(=O)c1ccccc1	38.2%	nt	nt	nt	-11.6%	nt
